# Measured values reported in the supplement of paper PMC4840960.
# ± gives the standard deviation of the averaged measurements.
# Key:
# [1] = tested on: E18 rat cortical neuron-glia co-culture; assay: fiber score / MBP score (myelination specific beyond OL differentiation) (ratio); higher = more myelination-specific MBP alignment; conditions: treatment time: 8 days (DIV5-DIV13)
# How it was run: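 The measure is the ratio of fiber score to MBP score, where fiber score is continuous MBP fiber length per Olig2+ nucleus and MBP score is thresholded MBP area × intensity per Olig2+ nucleus. Primary E18 rat cortical co-cultures received library compounds at 1 or 5 µM in myelination medium from DIV5 to DIV13, then were fixed in 4 % paraformaldehyde and stained for MBP, Olig2 and DAPI before analysis of four 10X fields per well in duplicate wells.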
# [2] = tested on: E18 rat cortical neuron-glia co-culture; assay: myelination (MBP fiber length per Olig2+ nucleus), % of 1 µM DAPT response (DMSO = 0) (% of DAPT); higher = more myelination, active = 50 or more; conditions: treatment time: 8 days (DIV5-DIV13)
# How it was run: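 The myelination value was the continuous straight MBP fiber length per Olig2+ nucleus, scaled between 0.1 % DMSO (0) and a 1 µM positive control (100). It was measured in primary E18 rat cortical co-cultures treated with library compounds at 1 or 5 µM in myelination medium from DIV5 through DIV13. Cells were fixed in 4 % paraformaldehyde and stained for MBP, Olig2 and DAPI, and four 10X fields per well were imaged in duplicate wells.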
Structure (SMILES),fiber score / MBP score ([1]; 1 µM),fiber score / MBP score ([1]; 5 µM),myelination ([2]; 1 µM),myelination ([2]; 5 µM)
CN1[C@@H]2CC[C@H]1C[C@@H](OC(=O)c1c[nH]c3ccccc13)C2 [Tropisetron],0.706,0.562,-47.4 (inactive),-53.9 (inactive)
C[C@]12C=CC(=O)C=C1CC[C@@H]1[C@@H]2[C@@H](O)C[C@@]2(C)[C@H]1CC[C@]2(O)C(=O)CO [Prednisolone],0.693,0.923,-6.4 (inactive),0.38 (inactive)
CCOC(=O)[C@H](CCc1ccccc1)N[C@@H](C)C(=O)N1[C@H](C(=O)O)C[C@@H]2CCC[C@@H]21 [Ramipril],0.635 ± 0.29,0.628 ± 0.47,-11.2 (inactive),-8.93 (inactive)
CC[C@H](C)C(=O)O[C@H]1C[C@@H](C)C=C2C=C[C@H](C)[C@H](CC[C@@H]3C[C@@H](O)CC(=O)O3)[C@H]21 [Lovastatin],2.07,6.02,-6.08 (inactive),1.23 (inactive)
CN1CCC[C@H]1c1cccnc1 [Nicotine],0.761,1.06,-10.1 (inactive),2.28 (inactive)
CC[N+](C)(CC)CCOC(=O)C(O)(c1ccccc1)C1CCCCC1 (configuration not stated) [Oxyphenonium],0.849,0.703,-8.21 (inactive),-6.58 (inactive)
O=C(c1ccccc1)c1ccc2n1CCC2C(=O)O (configuration not stated) [Ketorolac],0.853,1.12,-4.81 (inactive),2.63 (inactive)
COc1ccc2[nH]c([S@@+]([O-])Cc3ncc(C)c(OC)c3C)nc2c1 [Esomeprazole],0.799,0.979,-10.5 (inactive),4.81 (inactive)
